Here are results for 16 compounds from PubChem BioAssay.

The nature of experiment [1]: compound effects on lung adenocarcinoma cell viability – A549, calcein-AM fluorescence, 48 h, basal, profiling panel (AID 1162). The settings on record: higher = more signal.
Experiment [2] in a line: compound effects on differentiated 3T3-L1 adipocyte viability – cell-based, 3T3-L1 adipocytes, calcein-AM fluorescence, 48 h, basal, profiling panel (AID 1163). The conditions noted are these: 3T3-L1 adipocytes viability, higher = more signal.
Experiment [3] in a line: compound effects on hepatocellular carcinoma cell viability – HepG2, calcein-AM fluorescence, 48 h, basal, profiling panel (AID 1164). The settings on record: higher = more signal.
Experiment [4] is described as follows: compound effects on multiple myeloma cell viability – MM1S, calcein-AM fluorescence, 48 h, basal, profiling panel (AID 1165).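 Also: viability of MM1S multiple myeloma cells under basal unstimulated conditions.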 The settings on record: higher = more signal.
A short description of experiment [5]: calcein-AM signal in unstimulated myeloma cells – cell-based, calcein-AM fluorescence, 48 h, PK04 Diversity Set, profiling panel (AID 1166).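 Also: cells grown under basal conditions without added stimulus.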 The settings on record: RPMI8226 myeloma viability, higher = more signal.
Experiment [6] is described as follows: JC-1 mitochondrial signal, unstimulated HepG2 cells – cell-based, JC-1 fluorescence, 24 h, 100 nL compound, profiling panel (AID 1167). The conditions noted are these: HepG2 mitochondrial potential, higher = more signal.
The nature of experiment [7]: JC-1 mitochondrial signal, unstimulated adipocytes – cell-based, JC-1 fluorescence, 3T3-L1 adipocytes, 24 h, 100 nL compound, profiling panel (AID 1168). The settings on record: JC-1 mitochondrial fluorescence, higher = more signal, called active from +8 up or from −8 down.
A short description of experiment [8]: JC-1 mitochondrial signal, unstimulated myeloma cells – cell-based, JC-1 fluorescence, RPMI8226, 24 h, 100 nL compound, profiling panel (AID 1169). The settings on record: JC-1 mitochondrial potential fluorescence, higher = more signal.
Experiment [9] is described as follows: JC-1 mitochondrial signal, unstimulated MM1S myeloma – cell-based, JC-1 fluorescence, 24 h, 100 nL compound, profiling panel (AID 1170). The conditions noted are these: MM1S mitochondrial potential, higher = more signal.
A short description of experiment [10]: resazurin metabolic signal in A549 cells – cell-based, resazurin fluorescence, 24 h, PK04 Diversity Set, profiling panel (AID 1171). The conditions noted are these: A549 viability, higher = more signal, called active from +8 up or from −8 down. Background: Resazurin is reduced to fluorescent resorufin, in cell work by metabolically active cells.

The source made the active and inactive calls.
Also: test concentration not given here.

For `C=C(/C(=C/C[C@@H](OC(C)=O)c1ccc(OCCO)cc1)c1cnc2ccccc2c1)C(C)C`, the z-score is 2.72 in [1]; 1.39 in experiment [2]; 1.25 in experiment [3]; -0.924 in [4]; 0.559 in [5]; 2.07 in [6]. Besides, the z-score in experiment [7] was -1.27 (inactive); in experiment [8] it was -0.139; in [9], -1.17; in experiment [10], 0.685 (inactive).

`CCCC[C@@H]1C[C@H]1[C@@H](NC(=O)c1ccco1)c1ccc(C(=O)OC)cc1`: the z-score was -1.06 in [1]; -1.16 in experiment [2]; -0.998 in experiment [3]; -1.77 in [4]; -2.42 in experiment [5]; -2.68 in [6]. Moreover, the z-score was -2.2 (inactive) in experiment [7], -0.705 in experiment [8], -1.19 in experiment [9] and -0.136 (inactive) in [10].

With `CN1C(=O)C2C=CC(C(O)c3cc(C(F)(F)F)cc(C(F)(F)F)c3)N(N3CCCCC3)C2C1=O` (stereo not given), the z-score in experiment [1] was 0.704; in experiment [2] it was 0.421; in [3], 0.499; in [4], -1.02; in experiment [5] it was -0.533; in experiment [6], -0.672. Moreover, the z-score in experiment [7] was -0.205 (inactive); in [8] it was 0.462; in experiment [9], -0.444; in [10] it was 0.113 (inactive).

Take `COc1ccc([Si](C)(C)[C@H]2[C@H](CCO)O[C@@]3(C(=O)N(Cc4ccc(N5C(=O)COc6ccccc65)cc4)c4ccccc43)[C@@H]2C)cc1`: the z-score in experiment [1] was -0.525; in [2], 0.0432; in [3] it was -3.14; in experiment [4], -2.36; in [5], -4.33; in experiment [6] it was -0.509. The z-score in experiment [7] is 1.36 (inactive); in experiment [8], -1.07; in [9], -2.12; in [10], -2.35 (inactive).

Take `COCCOC(=O)N1C(=O)[C@@]2(c3cc(C#CCCO)ccc31)[C@H](C(=O)N1CCc3cc(OC)c(OC)cc3C1)[C@H]1C(=O)O[C@H](c3ccccc3)[C@H](c3ccccc3)N1[C@@H]2c1ccc(O)cc1`: the z-score in [1] is -0.235; in experiment [2], 0.0133; in experiment [3] it was 2.58; in [4] it was 0.587; in experiment [5], 0.245; in [6], -0.404. Besides, the z-score in [7] was 0.0353 (inactive); in experiment [8] it was -0.385; in experiment [9], -0.546; in [10] it was -0.689 (inactive).

`O=C1NC(=O)C2C1C=CC(C(O)c1ccccc1)N2Nc1ccc(Cl)cc1Cl` (stereo not given): the z-score in experiment [1] is 0.0862; in experiment [2] it was -0.0715; in experiment [3] it was -1.48; in experiment [4], -3.55; in [5], -3.28; in experiment [6], -3.07. Also, the z-score in experiment [7] is -0.544 (inactive); in experiment [8] it was -1.09; in [9], -1.59; in experiment [10] it was -1.92 (inactive).

For `O=C(NCc1ccccc1)[C@@H]1c2ccccc2C(=O)N(CC23CC4CC(CC(C4)C2)C3)[C@H]1c1ccc(CO)cc1`, the z-score in experiment [1] is 0.449; in [2] it was -0.475; in experiment [3] it was 0.57; in experiment [4] it was -0.708; in [5], -0.896; in experiment [6], 0.362. Also, the z-score is -0.924 (inactive) in [7], -0.136 in [8], -0.711 in [9] and -0.471 (inactive) in experiment [10].

Take `CCOC(=O)C1=CCC(c2ccc(C)cc2)N(S(=O)(=O)c2ccc(C)cc2)C1` (stereo not given): the z-score in [1] is -1.25; in experiment [2] it was -0.825; in experiment [3], -0.743; in experiment [4], -0.537; in [5], -1.37; in [6], 5.35. Also, the z-score is -1.08 (inactive) in [7], 0.0194 in [8], -1.82 in experiment [9] and 0.697 (inactive) in experiment [10].

As to `COc1ccc([Si](C)(C)[C@@H]2[C@@H](CC(=O)N3Cc4ccccc4C[C@H]3CO)O[C@]3(C(=O)N(C)c4c(Br)cc(C)cc43)[C@H]2C)cc1`, the z-score in experiment [1] was -0.721; in [2] it was 0.181; in experiment [3], -3.73; in [4] it was -2.66; in experiment [5], -4.35; in experiment [6], 0.634. Besides, the z-score in [7] is 0.596 (inactive); in [8], -0.976; in experiment [9], -2.23; in experiment [10], -1.18 (inactive).

For `O=C1OCCC/C=C\[C@H]2OC34C=CCN(Cn5nnc6ccccc65)C(=O)[C@H]3N(CCCCCCO)C(=O)[C@@H]4C12` (stereo not given in full), the z-score was 1.06 in [1]; 0.469 in [2]; 1.42 in experiment [3]; 1.8 in [4]; -0.0474 in experiment [5]; 0.733 in experiment [6]. Further, the z-score in [7] was 0.932 (inactive); in experiment [8], -0.263; in experiment [9], -1.14; in [10] it was 0.818 (inactive).

Regarding `C=C(COC)/C(=C/C[C@H](OC(=O)c1ccncc1)c1ccc(OCCO)cc1)c1cnc2ccccc2c1`, the z-score in [1] is 1.54; in experiment [2] it was 0.317; in experiment [3], -0.303; in experiment [4] it was -1.98; in experiment [5] it was 0.0703; in experiment [6] it was -0.232. In addition, the z-score in [7] was -0.472 (inactive); in experiment [8], 0.147; in [9], -0.799; in [10] it was 0.67 (inactive).

`CN(C)C(=O)[C@]1(Cc2ccccc2CN=[N+]=[N-])N=C(c2ccc(OCCCO)cc2)O[C@@H]1c1ccccc1CN=[N+]=[N-]`: the z-score is -0.999 in experiment [1]; 1.59 in experiment [2]; 0.309 in [3]; -2.26 in experiment [4]; -4.24 in [5]; 0.644 in experiment [6]. Further, the z-score in experiment [7] is -0.735 (inactive); in experiment [8], -1.13; in experiment [9], -0.0198; in [10] it was 0.113 (inactive).

In the case of `CC1(C)[C@@H]2CC(C(O)C3C=CC4C(=O)N(c5ccccc5)C(=O)C4N3Nc3ccccc3)=C[C@H]1C2` (stereo not given in full), the z-score is -1.66 in experiment [1]; -1.16 in [2]; -1.16 in [3]; -0.528 in experiment [4]; -0.209 in [5]; -1.79 in experiment [6]. Further, the z-score in experiment [7] was -1.46 (inactive); in experiment [8], 0.263; in experiment [9], -0.527; in experiment [10], -0.158 (inactive).

Consider `C=CCOC(=O)[C@H]1[C@@H]2C(=O)O[C@@H](c3ccccc3)[C@@H](c3ccccc3)N2[C@@H](c2ccc(OCCOC(=O)[C@@H]3C[C@@H]4C(=O)N[C@@H](CCCC[N+](C)(C)C)C(=O)N4[C@@H]3c3ccc(O)cc3)cc2)[C@]12C(=O)Nc1ccccc12`, for which the z-score in experiment [1] is 1.23; in experiment [2], 1.53; in experiment [3] it was -0.265; in [4] it was -1.07; in [5], 0.95; in experiment [6], -1.37. The z-score was 0.396 (inactive) in experiment [7], -0.923 in experiment [8], -0.504 in experiment [9] and 1.19 (inactive) in experiment [10].

For `COCCn1c(C(=O)N2CCCC2)cc2c1C[C@H]1CN(C(=O)c3ccccc3)[C@@](Cc3ccc(F)cc3)(C(=O)OC)[C@@H]21`, the z-score in [1] is -1.27; in [2], 0.25; in [3], -0.366; in experiment [4], -1.21; in experiment [5], -1.22; in [6], 0.584. The z-score is -0.757 (inactive) in [7], -0.37 in [8], -1.37 in experiment [9] and 0.409 (inactive) in [10].

With `C#CCN(CC1=CCCCC1)[C@H](c1ccccc1Br)[C@@H](O)Cc1ccccc1`, the z-score in experiment [1] is -0.101; in [2], 0.109; in [3], 0.455; in experiment [4] it was -2.26; in experiment [5] it was -4; in experiment [6] it was -1.05. For the same compound, the z-score in [7] is -0.352 (inactive); in experiment [8] it was -1.08; in experiment [9], -0.635; in experiment [10], 1.2 (inactive).
